Reference: PubChem BioAssay AID1159580 (chemical genetic matrix, 2015)
About 2,000 (36%) of roughly 5,500 compounds were called active. Not shown: some 18% with an inconclusive outcome. Some of the results follow. A number with no mark means an inactive call. No stated cut-off is given here; in the data, active means normalized growth mostly below about 0.91 (no sharp cut-off); inconclusive means no clear call, values can overlap the other calls; inactive means mostly above about 0.92.

Assay: chemical genetic growth profiling, strain panel (AID 1159580);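 further: tested at 20 µM; growth read once vehicle control cultures reached saturation at 30 °C; 1 = growth at the plate median or of vehicle wells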
Settings: growth OD
[1] = S. cerevisiae deletion strains, locus YDL101C, strain DUN1, stronger effect = lower value
[2] = S. cerevisiae deletion strains, locus YHR030C, strain SLT2, stronger effect = lower value

SMILES: Cc1cc(NC(=O)Nc2cccc(C(F)(F)F)c2)n(C)n1
- normalized growth (S. cerevisiae deletion strains, locus YAL013W, strain DEP1, stronger effect = lower value): 1
- normalized growth (S. cerevisiae deletion strains, locus YBR229C, strain ROT2, stronger effect = lower value): 0.997
- normalized growth (S. cerevisiae deletion strains, locus YCL061C, strain MRC1, stronger effect = lower value): 1.01
- normalized growth [1]: 0.983
- normalized growth (S. cerevisiae deletion strains, locus YDR150W, strain NUM1, stronger effect = lower value): 0.998
- normalized growth (S. cerevisiae deletion strains, locus YEL061C, strain CIN8, stronger effect = lower value): 1.01
- normalized growth (S. cerevisiae deletion strains, locus YGR078C, strain PAC10, stronger effect = lower value): 1.01
- normalized growth [2]: 1.08
- normalized growth (S. cerevisiae deletion strains, locus YHR087W, strain rtc3, stronger effect = lower value): 0.989
- normalized growth (S. cerevisiae deletion strains, locus YJR043C, strain POL32, stronger effect = lower value): 0.998
- normalized growth (S. cerevisiae deletion strains, locus YJR075W, strain HOC1, stronger effect = lower value): 0.992
- normalized growth (S. cerevisiae deletion strains, locus YLR039C, strain RIC1, stronger effect = lower value): 1.02
- normalized growth (S. cerevisiae deletion strains, locus YLR058C, strain SHM2 (second series), stronger effect = lower value): 1.01
- normalized growth (S. cerevisiae deletion strains, locus YLR085C, strain ARP6, stronger effect = lower value): 0.986
- normalized growth (S. cerevisiae deletion strains, locus YLR262C, strain YPT6, stronger effect = lower value): 1.09
- normalized growth (S. cerevisiae deletion strains, locus YML094W, strain GIM5, stronger effect = lower value): 0.987
- normalized growth (S. cerevisiae deletion strains, locus YMR219W, strain ESC1, stronger effect = lower value): 1
- normalized growth (S. cerevisiae deletion strains, locus YMR263W, strain SAP30, stronger effect = lower value): 1.01
- normalized growth (S. cerevisiae deletion strains, locus YNL153C, strain GIM3, stronger effect = lower value): 0.998
- normalized growth (S. cerevisiae deletion strains, locus YNL298W, strain CLA4 (second series), stronger effect = lower value): 0.991
- normalized growth (S. cerevisiae deletion strains, locus YNL322C, strain KRE1, stronger effect = lower value): 1.01
- normalized growth (S. cerevisiae deletion strains, locus YNR030W, strain Alg12, stronger effect = lower value): 1
- normalized growth (S. cerevisiae deletion strains, locus YOL006C, strain TOP1, stronger effect = lower value): 1
- normalized growth (S. cerevisiae deletion strains, locus YPL055C, strain LGE1, stronger effect = lower value): 0.989
- normalized growth (S. cerevisiae deletion strains, locus YPL241C, strain CIN2, stronger effect = lower value): 0.981
- normalized growth (S. cerevisiae deletion strains, locus YPR135W, strain CTF4, stronger effect = lower value): 1.08
- normalized growth (S. cerevisiae strains, strain wild type, stronger effect = lower value): 0.986

SMILES: CC(C)Sc1c(Cl)cccc1NC(=O)Nc1ccccc1
- normalized growth (S. cerevisiae deletion strains, locus YAR019C, strain CDC15, stronger effect = lower value): 0.971
- normalized growth (S. cerevisiae deletion strains, locus YBL105C, strain PKC1, stronger effect = lower value): 0.97
- normalized growth (S. cerevisiae deletion strains, locus YBR135W, strain CKS1, stronger effect = lower value): 0.96
- normalized growth (S. cerevisiae deletion strains, locus YBR136W, strain MEC1, stronger effect = lower value): 0.959
- normalized growth (S. cerevisiae deletion strains, locus YBR160W, strain CDC28, stronger effect = lower value): 0.962
- normalized growth (S. cerevisiae deletion strains, locus YDL017W, strain CDC7, stronger effect = lower value): 0.968
- normalized growth (S. cerevisiae deletion strains, locus YDL028C, strain MPS1, stronger effect = lower value): 0.962
- normalized growth [1]: 0.976
- normalized growth (S. cerevisiae deletion strains, locus YDL108W, strain KIN28, stronger effect = lower value): 0.966
- normalized growth (S. cerevisiae deletion strains, locus YDL132W, strain cdc53, stronger effect = lower value): 0.974
- normalized growth (S. cerevisiae deletion strains, locus YDL214C, strain PRR2, stronger effect = lower value): 0.871
- normalized growth (S. cerevisiae deletion strains, locus YDR052C, strain DBF4, stronger effect = lower value): 0.973
- normalized growth (S. cerevisiae deletion strains, locus YDR054C, strain cdc34, stronger effect = lower value): 0.959
- normalized growth (S. cerevisiae deletion strains, locus YDR226W, strain ADK1, stronger effect = lower value): 0.976
- normalized growth (S. cerevisiae deletion strains, locus YDR477W, strain SNF1, stronger effect = lower value): 0.867
- normalized growth (S. cerevisiae deletion strains, locus YER123W, strain YCK3, stronger effect = lower value): 0.813
- normalized growth (S. cerevisiae deletion strains, locus YER133W, strain GLC7, stronger effect = lower value): 0.899
- normalized growth (S. cerevisiae deletion strains, locus YFL009W, strain cdc4, stronger effect = lower value): 0.97
- normalized growth (S. cerevisiae deletion strains, locus YFL029C, strain CAK1, stronger effect = lower value): 0.964
- normalized growth (S. cerevisiae deletion strains, locus YFR003C, strain YPI1, stronger effect = lower value): 0.957
- normalized growth (S. cerevisiae deletion strains, locus YFR019W, strain FAB1, stronger effect = lower value): 0.872
- normalized growth (S. cerevisiae deletion strains, locus YFR028C, strain CDC14, stronger effect = lower value): 0.963
- normalized growth (S. cerevisiae deletion strains, locus YGR040W, strain KSS1, stronger effect = lower value): 0.843
- normalized growth (S. cerevisiae deletion strains, locus YGR052W, strain FMP48, stronger effect = lower value): 0.937
- normalized growth (S. cerevisiae deletion strains, locus YGR092W, strain DBF2, stronger effect = lower value): 0.836
- normalized growth [2]: 0.666 (active)
- normalized growth (S. cerevisiae deletion strains, locus YHR079C, strain IRE1, stronger effect = lower value): 0.898
- normalized growth (S. cerevisiae deletion strains, locus YHR082C, strain KSP1, stronger effect = lower value): 0.858
- normalized growth (S. cerevisiae deletion strains, locus YHR205W, strain SCH9, stronger effect = lower value): 0.788
- normalized growth (S. cerevisiae deletion strains, locus YIL147C, strain SLN1, stronger effect = lower value): 0.964
- normalized growth (S. cerevisiae deletion strains, locus YJL095W, strain BCK1, stronger effect = lower value): 0.803
- normalized growth (S. cerevisiae deletion strains, locus YJL128C, strain PBS2, stronger effect = lower value): 0.966
- normalized growth (S. cerevisiae deletion strains, locus YJL157C, strain FAR1, stronger effect = lower value): 0.895
- normalized growth (S. cerevisiae deletion strains, locus YJR016C, strain ILV3, stronger effect = lower value): 0.97
- normalized growth (S. cerevisiae deletion strains, locus YJR066W, strain TOR1 (second series), stronger effect = lower value): 0.915
- normalized growth (S. cerevisiae deletion strains, locus YJR066W, strain TOR1, stronger effect = lower value): 0.835
- normalized growth (S. cerevisiae deletion strains, locus YKL048C, strain ELM1, stronger effect = lower value): 0.874
- normalized growth (S. cerevisiae deletion strains, locus YKL067W, strain YNK1, stronger effect = lower value): 0.892
- normalized growth (S. cerevisiae deletion strains, locus YKL101W, strain HSL1, stronger effect = lower value): 0.891
- normalized growth (S. cerevisiae deletion strains, locus YKL193C, strain SDS22, stronger effect = lower value): 0.963
- normalized growth (S. cerevisiae deletion strains, locus YKL203C, strain TOR2, stronger effect = lower value): 0.891
- normalized growth (S. cerevisiae deletion strains, locus YLR113W, strain HOG1, stronger effect = lower value): 0.765 (active)
- normalized growth (S. cerevisiae deletion strains, locus YLR133W, strain CKI1, stronger effect = lower value): 0.857
- normalized growth (S. cerevisiae deletion strains, locus YLR403W, strain SFP1, stronger effect = lower value): 0.863
- normalized growth (S. cerevisiae deletion strains, locus YML070W, strain DAK1, stronger effect = lower value): 0.869
- normalized growth (S. cerevisiae deletion strains, locus YMR001C, strain CDC5, stronger effect = lower value): 0.967
- normalized growth (S. cerevisiae deletion strains, locus YMR205C, strain PFK2 (second series), stronger effect = lower value): 0.863
- normalized growth (S. cerevisiae deletion strains, locus YMR277W, strain FCP1, stronger effect = lower value): 0.962
- normalized growth (S. cerevisiae deletion strains, locus YNL006W, strain LST8, stronger effect = lower value): 0.975
- normalized growth (S. cerevisiae deletion strains, locus YNL020C, strain ARK1, stronger effect = lower value): 0.861
- normalized growth (S. cerevisiae deletion strains, locus YNL161W, strain CBK1, stronger effect = lower value): 0.975
- normalized growth (S. cerevisiae deletion strains, locus YNL183C, strain NPR1, stronger effect = lower value): 0.827
- normalized growth (S. cerevisiae deletion strains, locus YNL207W, strain RIO2, stronger effect = lower value): 0.965
- normalized growth (S. cerevisiae deletion strains, locus YNL222W, strain SSU72, stronger effect = lower value): 0.964
- normalized growth (S. cerevisiae deletion strains, locus YNL307C, strain MCK1 (second series), stronger effect = lower value): 0.771
- normalized growth (S. cerevisiae deletion strains, locus YOL078W, strain AVO1, stronger effect = lower value): 0.964
- normalized growth (S. cerevisiae deletion strains, locus YOL136C, strain PFK27, stronger effect = lower value): 0.86
- normalized growth (S. cerevisiae deletion strains, locus YOR061W, strain CKA2, stronger effect = lower value): 0.895
- normalized growth (S. cerevisiae deletion strains, locus YOR119C, strain RIO1, stronger effect = lower value): 0.935
- normalized growth (S. cerevisiae deletion strains, locus YOR231W, strain MKK1, stronger effect = lower value): 0.883
- normalized growth (S. cerevisiae deletion strains, locus YOR329C, strain SCD5, stronger effect = lower value): 0.966
- normalized growth (S. cerevisiae deletion strains, locus YPL031C, strain PHO85, stronger effect = lower value): 0.853
- normalized growth (S. cerevisiae deletion strains, locus YPL153C, strain RAD53, stronger effect = lower value): 0.867
- normalized growth (S. cerevisiae deletion strains, locus YPL204W, strain HRR25, stronger effect = lower value): 0.839
- normalized growth (S. cerevisiae deletion strains, locus YPL209C, strain IPL1, stronger effect = lower value): 0.973
- normalized growth (S. cerevisiae deletion strains, locus YPL256C, strain CLN2, stronger effect = lower value): 0.803 (active)
- normalized growth (S. cerevisiae deletion strains, locus YPR025C, strain CCL1, stronger effect = lower value): 0.961
- normalized growth (S. cerevisiae deletion strains, locus YPR106W, strain ISR1, stronger effect = lower value): 0.964
- normalized growth (S. cerevisiae deletion strains, locus YPR111W, strain DBF20, stronger effect = lower value): 0.951
- normalized growth (S. cerevisiae deletion strains, strain NNK1, stronger effect = lower value): 0.942
- normalized growth (S. cerevisiae deletion strains, strain TSCII, stronger effect = lower value): 0.963
